Assay [1] in a line: NCI Yeast Anticancer Drug Screen. Data for the rad50 strain (AID 155).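 Also: 0% = growth of vehicle-only cultures of the same strain.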 Conditions: S. cerevisiae rad50 strain growth inhibition, hits give high values. The gist of the method:
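Genetically altered yeast (DNA repair pathway); compound treatment; growth inhibition vs vehicle ctrl.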

Assay [2] can be described thus: NCI Yeast Anticancer Drug Screen. Data for the mec2-1 strain (AID 157). Conditions: S. cerevisiae mec2-1 strain, hits give high values. The gist of the method: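 Yeast mec2-1 mutant treated with compound. Readout: growth inhibition vs vehicle controls.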
Assay [3] in a line: NCI Yeast Anticancer Drug Screen. Data for the sgs1 mgt1 strain (AID 161).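 Also: 0% = growth of cultures given vehicle only.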 Particulars: S. cerevisiae sgs1 mgt1 strain, hits give high values. The gist of the method: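 Mutant yeast exposed to compound; growth scored against vehicle-only wells.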
A short description of assay [4]: NCI Yeast Anticancer Drug Screen. Data for the cln2 rad14 strain (AID 165).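 Also: 0% = growth equal to vehicle treated cultures.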 Particulars: S. cerevisiae cln2 rad14 strain, hits give high values. The gist of the method:
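cln2 rad14 yeast strain; compound exposure; growth inhibition read vs vehicle controls.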

Assay [5] in a line: NCI Yeast Anticancer Drug Screen. Data for the bub3 strain (AID 167). Particulars: S. cerevisiae bub3 mutant strain, hits give high values. The gist of the method: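 Yeast carrying a defined mutation is treated with each compound, and growth is compared with that of vehicle-exposed cells to give inhibition.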
Assay [6] can be described thus: NCI Yeast Anticancer Drug Screen. Data for the mlh1 rad18 strain (AID 175). Particulars: S. cerevisiae mlh1 rad18 strain growth inhibition, hits give high values. The gist of the method: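 Yeast w/ defined DNA-repair lesions; compound exposure; growth vs vehicle controls → % inhibition.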
Setting [7] is: at 5.0 µM (retest, dose inferred, filed as 0.5).
[8] abbreviates: at 50.0 µM (retest, dose inferred, filed as 5.0).

This is part of a sample that, as a whole, favours compounds with a hit. Of some 79,000 tested, about 15% had one in any assay. Unmarked numbers belong to inactive results. Calls of active or inactive are those of the source. Rule as the data show it: active = growth inhibition above about 70%; inactive = the rest.

As for `CCOC(=O)N/N=C/c1ccc(N(C)CCC#N)cc1`, the growth inhibition in assay [1] (setting [7]) was 7%; in assay [1] (setting [8]), 6%; in assay [1] (at 50.0 µM) it was -12%; in assay [2] (setting [7]) it was -3%; in assay [2] (setting [8]) it was 12%; in assay [2] (at 50.0 µM), -26.9%. Besides, the growth inhibition in assay [3] (setting [7]) is -4%; in assay [3] (setting [8]) it was 4%; in assay [3] (at 50.0 µM), 55.2%; in assay [4] (setting [7]), 37%; in assay [4] (setting [8]), 17%; in assay [4] (at 50.0 µM), 5.5%. Also, the growth inhibition in assay [5] (setting [7]) is 22%; in assay [5] (setting [8]), 15%; in assay [5] (at 50.0 µM), 1.1%; in assay [6] (setting [7]), 14%; in assay [6] (setting [8]) it was 24%; in assay [6] (at 50.0 µM), -3.6%.

Take `O=C1/C(=C/c2ccc([N+](=O)[O-])cc2)CNC/C1=C\c1ccc([N+](=O)[O-])cc1`: the growth inhibition was 74% (active) in assay [1] (setting [7]); 99% (active) in assay [1] (setting [8]); 77% (active) in assay [1] (at 50.0 µM); 87% (active) in assay [2] (setting [7]); 99% (active) in assay [2] (setting [8]); 87.5% (active) in assay [2] (at 50.0 µM). Further, the growth inhibition is 93% (active) in assay [3] (setting [7]); 99% (active) in assay [3] (setting [8]); 85.5% (active) in assay [3] (at 50.0 µM); 73% (active) in assay [4] (setting [7]); 97% (active) in assay [4] (setting [8]); 74% (active) in assay [4] (at 50.0 µM). Besides, the growth inhibition in assay [5] (setting [7]) is 90% (active); in assay [5] (setting [8]), 99% (active); in assay [5] (at 50.0 µM) it was 83.8% (active); in assay [6] (setting [7]), 96% (active); in assay [6] (setting [8]), 99% (active); in assay [6] (at 50.0 µM), 75.7% (active).

Regarding `Cc1ccccc1C(O)(c1ccccc1C)C1(O)CCN(C)CC1`, the growth inhibition in assay [1] (setting [7]) is 0%; in assay [1] (setting [8]) it was -3%; in assay [1] (at 50.0 µM), 86.2% (active); in assay [2] (setting [7]), -4%; in assay [2] (setting [8]), 0%; in assay [2] (at 50.0 µM), 96.7% (active). Besides, the growth inhibition in assay [3] (setting [7]) is 2%; in assay [3] (setting [8]) it was -10%; in assay [3] (at 50.0 µM), 96.2% (active); in assay [4] (setting [7]) it was -7%; in assay [4] (setting [8]), -11%; in assay [4] (at 50.0 µM), 91.8% (active). Besides, the growth inhibition is -4% in assay [5] (setting [7]); -11% in assay [5] (setting [8]); 96.2% (active) in assay [5] (at 50.0 µM); 13% in assay [6] (setting [7]); -2% in assay [6] (setting [8]); 98.7% (active) in assay [6] (at 50.0 µM).

As for `Cc1[nH]ccc2c(C)c3nc4ccccc4c3cc12`, the growth inhibition in assay [1] (setting [7]) is 47%; in assay [1] (setting [8]), 97% (active); in assay [1] (at 50.0 µM), 90% (active); in assay [2] (setting [7]), 10%; in assay [2] (setting [8]), 87% (active); in assay [2] (at 50.0 µM), 88.3% (active). Also, the growth inhibition in assay [3] (setting [7]) was 14%; in assay [3] (setting [8]), 87% (active); in assay [3] (at 50.0 µM) it was 90.5% (active); in assay [4] (setting [7]), 4%; in assay [4] (setting [8]), 82% (active); in assay [4] (at 50.0 µM) it was 82.9% (active). Further, the growth inhibition in assay [5] (setting [7]) was 9%; in assay [5] (setting [8]), 73% (active); in assay [5] (at 50.0 µM), 89% (active); in assay [6] (setting [7]) it was 13%; in assay [6] (setting [8]), 95% (active); in assay [6] (at 50.0 µM) it was 90.3% (active).

As to `Oc1ccc(-c2ccccc2)cc1Cl`, the growth inhibition is -1% in assay [1] (setting [7]); 98% (active) in assay [1] (setting [8]); 99.2% (active) in assay [1] (at 50.0 µM); -12% in assay [2] (setting [7]); 99% (active) in assay [2] (setting [8]); 99.7% (active) in assay [2] (at 50.0 µM). In addition, the growth inhibition in assay [3] (setting [7]) is -3%; in assay [3] (setting [8]) it was 99% (active); in assay [3] (at 50.0 µM), 99.7% (active); in assay [4] (setting [7]), -11%; in assay [4] (setting [8]), 98% (active); in assay [4] (at 50.0 µM), 97.5% (active). The growth inhibition in assay [5] (setting [7]) is -23%; in assay [5] (setting [8]), 98% (active); in assay [5] (at 50.0 µM) it was 99.4% (active); in assay [6] (setting [7]) it was -5%; in assay [6] (setting [8]), 99% (active); in assay [6] (at 50.0 µM), 99% (active).

In the case of `NC1CCCCC1N.O=C([O-])c1ccc(N=Nc2cccc([N+](=O)[O-])c2)cc1O.O=C([O-])c1ccc(N=Nc2cccc([N+](=O)[O-])c2)cc1O.[Pt+4]`, the growth inhibition is 15% in assay [1] (setting [7]); 23% in assay [1] (setting [8]); -2.95% in assay [1] (at 50.0 µM); 18% in assay [2] (setting [7]); 36% in assay [2] (setting [8]); -2.45% in assay [2] (at 50.0 µM). In addition, the growth inhibition in assay [3] (setting [7]) is -20%; in assay [3] (setting [8]) it was 36%; in assay [3] (at 50.0 µM) it was 3%; in assay [4] (setting [7]), -8%; in assay [4] (setting [8]) it was 20%; in assay [4] (at 50.0 µM), -18.6%. Further, the growth inhibition was 28% in assay [5] (setting [7]); 45% in assay [5] (setting [8]); -19.4% in assay [5] (at 50.0 µM); 25% in assay [6] (setting [7]); 34% in assay [6] (setting [8]); 6.8% in assay [6] (at 50.0 µM).

In the case of `O=[N+]([O-])c1cccc(S(=O)(=O)Cl)c1`, the growth inhibition in assay [1] (setting [7]) was -1%; in assay [1] (setting [8]), 10%; in assay [1] (at 50.0 µM) it was -15.3%; in assay [2] (setting [7]) it was 2%; in assay [2] (setting [8]), 3%; in assay [2] (at 50.0 µM), 14.9%. The growth inhibition in assay [3] (setting [7]) was 1%; in assay [3] (setting [8]), 6%; in assay [3] (at 50.0 µM) it was 14.2%; in assay [4] (setting [7]) it was -3%; in assay [4] (setting [8]) it was 0%; in assay [4] (at 50.0 µM), 43.9%. Also, the growth inhibition in assay [5] (setting [7]) was -2%; in assay [5] (setting [8]), 4%; in assay [5] (at 50.0 µM) it was 59.5%; in assay [6] (setting [7]), -1%; in assay [6] (setting [8]) it was 2%; in assay [6] (at 50.0 µM) it was 33.5%.

For the molecule `COc1ccccc1NC(c1ccccc1)c1ccc2cccnc2c1O` (configuration not stated), the growth inhibition was 2% in assay [1] (setting [7]); 50% in assay [1] (setting [8]); 81.2% (active) in assay [1] (at 50.0 µM); 3% in assay [2] (setting [7]); 60% in assay [2] (setting [8]); 49.2% in assay [2] (at 50.0 µM). Moreover, the growth inhibition in assay [3] (setting [7]) is 7%; in assay [3] (setting [8]), 45%; in assay [3] (at 50.0 µM), 73.2% (active); in assay [4] (setting [7]) it was -7%; in assay [4] (setting [8]), -1%; in assay [4] (at 50.0 µM), 15.2%. Besides, the growth inhibition is -5% in assay [5] (setting [7]); 18% in assay [5] (setting [8]); 2.9% in assay [5] (at 50.0 µM); -23% in assay [6] (setting [7]); 44% in assay [6] (setting [8]); 75% (active) in assay [6] (at 50.0 µM).

As to `CCCCCCCCCc1cccc(N2C(N)=NC(N)=NC2(C)C)c1`, the growth inhibition in assay [1] (setting [7]) was 99% (active); in assay [1] (setting [8]), 88% (active); in assay [1] (at 50.0 µM), 99.3% (active); in assay [2] (setting [7]), 100% (active); in assay [2] (setting [8]), 28%; in assay [2] (at 50.0 µM), 99.6% (active). Moreover, the growth inhibition in assay [3] (setting [7]) is 99% (active); in assay [3] (setting [8]), 42%; in assay [3] (at 50.0 µM), 99.6% (active); in assay [4] (setting [7]), 99% (active); in assay [4] (setting [8]), 19%; in assay [4] (at 50.0 µM), 99% (active). For the same molecule, the growth inhibition in assay [5] (setting [7]) is 98% (active); in assay [5] (setting [8]), 12%; in assay [5] (at 50.0 µM), 99.4% (active); in assay [6] (setting [7]), 99% (active); in assay [6] (setting [8]), 29%; in assay [6] (at 50.0 µM), 99.4% (active).
